# Source: PubChem BioAssay
# ST2 inh = inhibitors of human ST2 (IL1RL1) binding to IL-33, primary screen, biochemical, AlphaLISA; AlphaLISA ST2-Fc/biotin-IL-33 interaction, 1 h; Interleukin-1 receptor-like 1 (Homo sapiens), Q01638; 78,000 tested, 2.3% active; AID 1259354, 2018; inhibition, % for hits at 17 µM; in the data active means inhibition above about 30%
# Target sequence (Q01638 whole entry, looked up): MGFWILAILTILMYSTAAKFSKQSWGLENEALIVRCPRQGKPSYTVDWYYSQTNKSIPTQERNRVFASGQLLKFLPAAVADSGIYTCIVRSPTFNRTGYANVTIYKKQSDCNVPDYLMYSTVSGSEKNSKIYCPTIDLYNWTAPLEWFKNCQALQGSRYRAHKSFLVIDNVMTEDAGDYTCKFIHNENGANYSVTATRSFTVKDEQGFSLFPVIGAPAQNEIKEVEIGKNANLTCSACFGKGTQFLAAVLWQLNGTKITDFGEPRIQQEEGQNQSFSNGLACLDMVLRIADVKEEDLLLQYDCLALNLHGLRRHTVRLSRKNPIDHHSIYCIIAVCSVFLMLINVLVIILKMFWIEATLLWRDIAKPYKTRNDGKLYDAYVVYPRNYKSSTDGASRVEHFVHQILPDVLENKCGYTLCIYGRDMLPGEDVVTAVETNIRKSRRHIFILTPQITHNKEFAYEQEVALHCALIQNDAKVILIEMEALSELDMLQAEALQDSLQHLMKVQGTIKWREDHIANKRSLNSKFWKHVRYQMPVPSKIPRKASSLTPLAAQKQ
# Active calls of the source: *; i = inactive; ! = a repeat was not active. Only a selection was taken, and hits are over-represented in it overall.
SMILES,ST2 inh
N=c1c2c3c(sc2ncn1Cc1ccccc1)CCCC3,i
CCOc1cccc(-c2nc3ccc(OC(C)=O)cc3c(=O)o2)c1,i
CCc1nc2c(sc3nc4c(cc32)COC(C)(C)C4)c(=O)n1CCN1CCOCC1,i
CCCC1=C(C(=O)OCC)C(c2ccncc2)C(C#N)=C(N)O1 (stereo not given),i
CCCCn1c(CCCNC(=O)C(C)(C)C)nc2ccccc21,i
Cc1ccc2nc(-c3ccco3)c(Nc3ccccc3)n2c1,i
COC(=O)C1C(=O)NC(SC)=C(C#N)C1c1ccc(C)cc1 (stereo not given),i
CN(Cc1cn[nH]c1-c1ccccc1)C(=O)c1cnnn1-c1ccccc1,i
OCCn1c(-c2ccc(Cl)cc2)csc1=Nc1ccccc1,61.0%*
COc1cccc(CCNC2CCc3ccccc3C2)c1 (stereo not given),i
Cc1ccc(C2=N/C(=C\c3ccco3)C(=O)O2)cc1[N+](=O)[O-],i
C[C@]12CC[C@@H]3c4ccc(O)cc4CC[C@H]3[C@@H]1CCC2=O,i
Cc1cc(Br)ccc1OCC(=O)Nc1ccc(F)cc1,i
Cc1ccc(NC(=O)COc2ccc(Cl)cc2)c([N+](=O)[O-])c1,i
O=C1NC(=Nc2ccccc2)S/C1=C/c1ccc(F)c(Br)c1,43.0%*
CC1=C(C(=O)Nc2cc(C)ccn2)C(c2cccc(Cl)c2)C2=C(CCCC2=O)N1 (stereo not given),i
CCOc1ccc(-c2csc(=Nc3ccccc3)n2CCN2CCOCC2)cc1,i
c1cncc(CNc2c3ccccc3nc3ccccc23)c1,i
CCN(CC)C(=O)C1CCCN(Cc2nc(C(c3ccccc3)c3ccccc3)no2)C1 (stereo not given),i
O=C(NCc1ccccc1)C(Cc1ccccc1)NS(=O)(=O)c1cccs1 (stereo not given),i
Cc1ccccc1NC(=O)CCC(=O)Nc1ccccc1C,i
CN(C)CCNC(=O)C1(O)c2ccccc2NC(=O)N1c1ccc(Cl)c(Cl)c1 (stereo not given),i
O=C(NC[C@H]1O[C@@H](CO)[C@@H](O)[C@H]1N1CCCC1)c1ccco1,i
O=C(CN1C(=O)/C(=C\c2ccc(Cl)cc2)Sc2ccccc21)NCc1ccccn1,42.0%*
COc1cc2c(cc1NC(=O)c1ccccc1I)CCCC2,i
SMILES,ST2 inh
O=C(CN1C(=O)COc2ccc(S(=O)(=O)N3CCCC3)cc21)NCc1ccccc1,i
O=C(O)CSC12C[C@H]3C[C@@H](C1)CC(C(=O)O)(C3)C2,i
CCCOc1cccc(C(=O)Nc2ccc(C)cc2[N+](=O)[O-])c1,32.0%*
O=C(CC[C@@H]1CNC(=O)[C@@H]2C[C@H](NC(=S)Nc3ccc(Cl)cc3)CN12)NC1CC1,i
Cc1c(N=Cc2cc([N+](=O)[O-])ccc2N2CCCC2)c(=O)n(-c2ccccc2)n1C,36.0%*
CCOc1ccccc1OCCOc1ccccc1C=O,i
Cc1nonc1CC(=O)N1CCCC(CNC(=O)C2(c3ccc(Cl)cc3)CC2)C1 (stereo not given),i
COC(=O)[C@@H]1Cc2ncn(Cc3ccc(Cl)cc3)c2CN1C(=O)COc1ccccc1,i
Cc1cc(C(=O)Nc2ccccc2Sc2c(C)n[nH]c2C)cc(=O)[nH]1,i
CCOC(=O)c1cnc2ccccc2c1Nc1cccc(C)c1,i
O=C(NC1C[C@@H]1c1ccccc1)[C@@H]1CC1c1ccccc1 (stereo not given in full),i
CC(=O)c1ccc(Oc2ccc(N)cc2)cc1,i
CC1=C[C@@H](CNC(=O)c2ccc(C#N)cc2)[C@H](C(C)C)C[C@H]1CC(=O)Nc1ccccn1,81.0%*
CC(=C/c1ccccc1)/C=C1/SC(=O)N(c2ccc(O)cc2)C1=O,45.0%*
COc1ccc(Oc2ccc(N)cc2)cc1,39.0%*
O=[N+]([O-])c1ccccc1S(=O)(=O)NCc1cccnc1,i
COc1ccc(C2CC(c3ccccc3)=NN2C(=O)c2ccccc2)cc1 (stereo not given),i
CCN(CC)CCNC(=O)c1ccc(N=Cc2cc(Cl)cc(Cl)c2O)cc1,i
Cc1ccccc1OCc1nc(C#N)c(N2CCCCC2)o1,68.0%*
COc1ccc(CNc2ncnc(NCc3ccc(OC)cc3)c2[N+](=O)[O-])cc1,i
COc1cccc(NC(=O)N[C@H]2[C@H](O)[C@@H](N3CCN(C(C)=O)CC3)[C@@H]3OC[C@H]2O3)c1,i
CCOC1=CC(c2ccc(F)cc2)Oc2ccccc21 (stereo not given),i
CCSc1nc(CC(=O)NCc2cc(CC)no2)cs1,i
CCOC=NC1=C(C#N)C(c2ccc(Cl)cc2)C2=C(CC(C)(C)CC2=O)O1 (stereo not given),79.0%*
COCc1cc(C)nc(SCC(=O)c2ccc(Cl)cc2)c1C#N,30.0%*!
SMILES,ST2 inh
COCCNC(=S)N[C@H]1C[C@H]2C(=O)NC[C@@H](CCC(=O)N3CCN(c4ccccc4)CC3)N2C1,i
CCc1cccc(C)c1NC(=O)c1ccc(C)c(Cl)c1,i
O=C1S/C(=C\c2ccccc2Cl)C(=O)N1c1ccc(O)cc1,38.0%*
COc1ccc(C(O)C(=O)N2CCc3c(nc(C)nc3N3CCCC3)C2)cc1 (stereo not given),i
Cc1ccc(/C=C2\N=C(c3ccccc3C)OC2=O)o1,65.0%*
O=[N+]([O-])c1cc2c(cc1C=Nc1ccc(Cl)c(C(F)(F)F)c1)OCO2,i
COc1ccc(C2C(C(=O)OC3CCCCC3)=C(C)Nc3ncnn32)c(OC)c1 (stereo not given),i
Oc1c(C=Nc2ccc(F)cc2)[nH]c2ccc(Br)c(Cl)c12,30.0%*
Oc1ccc(N=Cc2cccc(I)c2O)cc1-c1nc2ccccc2o1,41.0%*
CC1(C(=O)O)CC(=O)N=C2C=CC(Cl)=CN21 (stereo not given),i
COc1ccc(/C=C2\SC(=O)N(c3ccc(O)cc3)C2=O)cc1,i
COc1ccc(S(=O)(=O)N=C2C(C)=CC(=O)C=C2C)cc1,i
N#Cc1ccccc1N=Cc1ccc(Br)c([N+](=O)[O-])c1,30.0%*
Cc1ccc(C(=O)Nc2ccccc2C)cc1,i
COc1ccc2c(c1)C(C)(C)C1(C=Cc3cc([N+](=O)[O-])cc(OC)c3O1)N2C (stereo not given),73.0%*
Cc1cc(N2C(=O)c3cccc([N+](=O)[O-])c3C2=O)no1,i
CCOc1ccc2c(=O)c(-c3ccc(F)cc3)c(C)oc2c1,i
O=[N+]([O-])c1cccc(C=Nc2ccc(F)cc2)c1O,i
COc1ccc(N2C(=N)S/C(=C\c3ccccc3[N+](=O)[O-])C2=O)cc1,36.0%*
Cc1cccn2c(=O)c3cc(C(=O)N4CCN(c5ccc(F)cc5)CC4)n(C)c3nc12,i
O=C1OC(c2ccc3c(c2)OCO3)=N/C1=C\c1ccccc1Br,i
O=C(c1n[nH]c2c1CCC2)N(CC1CCN(Cc2ccccc2F)CC1)CC1CCCO1 (stereo not given),i
COc1cc([N+](=O)[O-])ccc1NC(=O)c1cc(I)ccc1Cl,i
Nc1nc(N)nc(CCCn2c(-c3nonc3N)nc3ccccc32)n1,i
CCOC(=O)c1c(NC(=O)c2ccc(Cl)s2)sc2c1CCN(C)C2,i
O=C(O)C1CCN(c2nc(-c3ccc(Br)cc3)cs2)CC1,i
c1ccc(-c2nnc([C@H]3CCN(Cc4ccco4)C3)o2)cc1,i
